# Screens from PubChem BioAssay.
# Pf gamet viab – late stage P. falciparum gametocyte viability inhibitors, primary screen, ATP luminescence, HTS | P. falciparum stage V gametocytes, 24 h | inhibition, % at 10.9 µM | 150,000 tested, 0.065% active;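 active means inhibition above the mean plus 3 SD of compounds within the control limits, set per campaign, cut at about 38% in these data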;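 further: 0% = DMSO wells and 100% = medium only without gametocytes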
# MEKK2 WT-MEK5 – modulators of MEK5 binding to wildtype MEKK2, primary screen, biochemical, multiplex bead flow cytometry, Alexa488-MEK5 | AID 1531, 2009 | Mitogen-activated protein kinase kinase kinase 2 (Homo sapiens), Q9Y2U5 | binding response (% of control), % at 10 µM | Alexa488-MEK5 binding to MEKK2 WT; actives lie on both sides | 290,000 tested, 1.1% active; in the data active means binding response below about 67% or above about 130%
# MEKK2 mut-MEK5 – MEK5 binding signal on mutant MEKK2 PB1, primary screen, biochemical, multiplex bead flow cytometry, Alexa488-MEK5; 290,000 tested, 0.35% active; Alexa488-MEK5 binding to MEKK2 mutant; AID 1530, 2009; percent response, % at 10 µM; in the data active means percent response above about 24%, passing the limit was not always enough
# MEKK3 PB1 HTS – modulators of MEKK3-MEK5 PB1 binding, primary screen, biochemical, wildtype MEKK3, multiplex bead flow cytometry, Alexa488-MEK5. bead-based flow cytometry, Alexa488-MEK5 binding to MEKK3; actives lie on both sides; 0 = blocked by unlabeled MEK5, 100 = vehicle. 290,000 tested, 1.4% active. Mitogen-activated protein kinase kinase kinase 3 (Homo sapiens), Q99759. binding response (% of control), % at 10 µM. AID 1529, 2009;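 active means binding response more than 3 SD above or below the average of its plate-row segment, actives on both sides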;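 further: Alexa488 bead fluorescence after subtracting the streptavidin-only scavenger bead signal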
# Target sequence (Q99759 whole entry, looked up): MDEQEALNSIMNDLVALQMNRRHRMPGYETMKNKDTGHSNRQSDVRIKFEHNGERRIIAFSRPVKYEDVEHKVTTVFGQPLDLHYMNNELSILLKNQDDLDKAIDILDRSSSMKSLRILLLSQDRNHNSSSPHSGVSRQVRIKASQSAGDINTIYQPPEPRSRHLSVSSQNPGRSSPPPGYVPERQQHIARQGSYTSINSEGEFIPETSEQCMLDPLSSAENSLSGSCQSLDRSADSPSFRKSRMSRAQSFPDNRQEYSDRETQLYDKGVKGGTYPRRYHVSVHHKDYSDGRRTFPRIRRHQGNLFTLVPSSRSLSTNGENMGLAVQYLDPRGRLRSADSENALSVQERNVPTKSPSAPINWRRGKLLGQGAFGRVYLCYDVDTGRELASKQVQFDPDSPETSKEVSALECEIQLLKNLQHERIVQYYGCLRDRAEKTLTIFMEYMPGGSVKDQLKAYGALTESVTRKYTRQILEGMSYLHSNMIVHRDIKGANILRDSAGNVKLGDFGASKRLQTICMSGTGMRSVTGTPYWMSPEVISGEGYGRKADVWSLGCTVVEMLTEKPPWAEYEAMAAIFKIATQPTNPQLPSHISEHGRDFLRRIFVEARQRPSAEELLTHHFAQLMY
# Arbovirus anti – antivirals against arbovirus infection, primary screen, cell-based, full library, 10K replicate subset. 200,000 tested, 0.37% active. inhibition, % at 10 µM. arbovirus infection cell-based antiviral screen; in the data active means inhibition above about 30%
# MEKK2wt confirm – modulators of MEK5 binding to wildtype MEKK2, confirmation, biochemical, single concentration, multiplex bead flow cytometry | 5,900 tested, 2.4% active | binding response (% of control), % at 10 µM | Alexa488-MEK5 binding to MEKK2 WT; actives lie on both sides | shares compounds with MEKK3 PB1 HTS; in the data active means binding response below about 16% or above about 210%; inactive means in between
# MEKK2mut confirm – mutant MEKK2 PB1-MEK5 binding signal retest – biochemical, single concentration, multiplex bead flow cytometry, confirmation; shares compounds with MEKK3 PB1 HTS; Alexa488-MEK5 binding to MEKK2 mutant; percent response, % at 10 µM; 5,900 tested, 2% active; AID 1893, 2009; in the data active means percent response mostly above about 71%, no sharp cut-off; inactive means mostly below about 38%;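 further: higher means compound restores mutant binding toward wildtype level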
# MEKK3-MEK5 inh – MEKK3 wild-type PB1 binding to MEK5, inhibitors, confirmation, biochemical, bead multiplex flow cytometry, single concentration, wildtype; Alexa488-MEK5 binding to MEKK3; active compounds read low; shares compounds with MEKK3 PB1 HTS; 5,900 tested, 1.8% active; binding response (% of control), % at 10 µM; AID 1894, 2009;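 active means binding response below 72% of control, or above a set upper limit, though filed actives all read lower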;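 further: 100% = DMSO only wells and 0% = binding blocked by excess unlabeled MEK5; lower values mean stronger disruption of MEK5 binding to MEKK3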
# * marks the source's active call; other numbers are inactive results; x = no result given; [ ] = another dose, or the depositor's remark. Rows were chosen to be rich in hits. Some 2.4% of all compounds tested hit in one or more screens of this group.
SMILES,Pf gamet viab,MEKK2 WT-MEK5,MEKK2 mut-MEK5,MEKK3 PB1 HTS,Arbovirus anti,MEKK2wt confirm,MEKK2mut confirm,MEKK3-MEK5 inh
CCOc1cc(/C=C2/SC(=S)N(Cc3ccccc3)C2=O)ccc1O,1,61*[inhibitor],-4,96,x,84,-6,101
Cc1cc(C(=O)NCCc2ccccc2)c2cc(F)ccc2n1,4,92,-9,109,5,x,x,x
Cc1nn2c(C(F)(F)F)c3c(nc2c1-c1ccccc1)CCC3,-2,x,-35,1.0*[inhibitor],-4,103,5,104
Cc1ccc(-c2nc3sc4c(c3c(=O)n2N)CCCC4)cc1,8,66,-28,56*[inhibitor],7,106,-2,99
COc1ccc(CNC(=O)CCC(=O)Nc2nnc(C(F)(F)F)s2)cc1,x,111,8,105,x,x,x,x
COCCN1CCN(C(=O)c2cc(COc3cncc(Cl)c3)on2)CC1,x,99,0,98,x,x,x,x
CN(C)CCCN1c2ccccc2Sc2ccccc21,x,106,8,104,-28,x,x,x
CC(C)C/C=C1\CCc2c([nH]c3ccccc23)C1=O,x,96,-3,102,11,x,x,x
CNC(=O)N(C1=NCCCCC1)c1ccc(Br)cc1,-26,103,0,129*,-12,107,7,107
CCOC(=O)C(Sc1cc(-c2ccccc2)nc2ncnn12)C(C)=O (centres undefined),-7,90,-17,90,x,x,x,x
Cc1ccc(N2CC(C(=O)N/N=C/c3sccc3C)CC2=O)cc1 (centres undefined),x,104,0,135*,-12,93,-2,100
CCOc1ccc(Nc2nc(NCC3CCCO3)c3ccccc3n2)cc1 (centres undefined),-25,166*,-8,103,-36,170,14,100
COc1cccc(-c2nc(CS(=O)(=O)CC(=O)N3CCN(C)CC3)c(C)o2)c1,x,108,9,102,1,x,x,x
Cc1ccc(CSCC(=O)N2CCN(c3ccccc3)CC2)cc1,x,106,0,131*,8,107,-1,107
COCCCN1C(=O)C(=O)/C(=C(/O)c2ccccc2)C1c1ccc(N(C)C)cc1 (centres undefined),x,152*,223*,102,0,97,-3,97
CCCOP(=O)(c1ccccc1)c1ccccc1,20,106,0,141*,-6,97,-6,99
S=C(NCCCN1CCOCC1)N1CCN(c2nc(-c3ccc(Cl)cc3)cs2)CC1,8,163*,47,109,-30,169,43,112
O=C1CC(c2ccc3c(c2)OCCO3)Oc2ccc([N+](=O)[O-])cc21 (centres undefined),x,134*,17,109,x,93,-27,95
CC(C)CNC(=O)COC(=O)c1ccc(F)cc1Cl,-1,83,-10,73*[inhibitor],13,106,7,108
CCc1nnc(NC(=O)CCC(=O)NC2CCCCCC2)s1,x,102,6,102,x,x,x,x
COc1ccc(OCC(=O)N/N=C/c2ccsc2)cc1,-28,104,0,140*,-9,105,8,101
